PubChem BioAssay (EPA / NIEHS)
Records with an inconclusive call do not appear. The source made the active and inactive calls. How the source made its calls: active means hit-call score of the fitted dose curve at least 0.9, where 1 is the maximum; inconclusive means response in the unintended direction; inactive means score below 0.9.

Test system: not listed separately
Test: TOX21_p53_BLA_p3_viability: Viability Assessment in the Tox21 HCT-116 p53 Agonism Beta-lactamase Assay, Phase 3 (AID 2283593);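 further: cells exposed to compound for 16 h before reading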
In short: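 Cellular ATP was quantified by CellTiter-Glo luminescence, read after 30 min at room temperature. Beforehand, HCT116 cells (4000/well) received compound 5 h post-seeding, 217-fold diluted from DMSO, then incubated 16 h at 37C.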

Q: With `OCC(S)CS` (stereo not drawn) as the compound, how does the AC50 read?
A: 29.5 µM (active)

Q: With `CCCCCCC` as the compound, how does the outcome read?
A: inactive

Q: For `CCCCC(=O)OCC(=O)[C@H]1[C@H](C)C[C@H]2[C@@H]3C[C@H](F)C4=CC(=O)C=C[C@]4(C)[C@@]3(F)[C@@H](O)C[C@@]21C`, which outcome is on record?
A: inactive

Q: With `CC(CCl)OC(C)CCl` (stereo not drawn) as the compound, how does the outcome read?
A: inactive

Q: Which outcome does the source give for `OC(CCN1CCCCC1)(c1ccccc1)C1CC2C=CC1C2` (stereo not drawn) here?
A: inactive

Q: Which outcome does the source give for `Cc1nc2ccccn2c(=O)c1CCN1CCC(C(=O)c2ccc(F)cc2)CC1` here?
A: inactive

Q: Which outcome does the source give for `CC(C)(C)NCC(O)COc1ccc(NC(=O)NC2CCCCC2)cc1` (stereo not drawn) here?
A: inactive

Q: With `NS(=O)(=O)c1cc(C2(O)NC(=O)c3ccccc32)ccc1Cl` (stereo not drawn) as the compound, how does the outcome read?
A: inactive

Q: Which outcome does the source give for `CCC(=O)OCC(=O)[C@@]1(OC(=O)CC)[C@H](C)C[C@H]2[C@@H]3CCC4=CC(=O)C=C[C@]4(C)[C@@]3(F)[C@@H](O)C[C@@]21C` here?
A: inactive

Q: With `C[C@]12CCC(=O)C=C1C=C[C@@H]1[C@@H]2CC[C@@]2(C)[C@H]1CC[C@@]21CCC(=O)O1` as the compound, how does the outcome read?
A: inactive

Q: Which outcome does the source give for `C=C1CC2C3CCC4=CC(=O)C=C[C@]4(C)[C@@]3(F)[C@@H](O)C[C@]2(C)[C@@]1(O)C(=O)COC(C)=O` (stereo partly drawn) here?
A: inactive

Q: With `Cc1c(C)c2c(c(C)c1OC(=O)CCC(=O)OCCO)CCC(C)(CCCC(C)CCCC(C)CCCC(C)C)O2` (stereo not drawn) as the compound, how does the AC50 read?
A: 19.2 µM (active)

Q: With `CC(=O)c1ccc2c(c1)N(CCCN1CCN(CCO)CC1)c1ccccc1S2` as the compound, how does the outcome read?
A: inactive

Q: Which outcome does the source give for `CC(C(=O)O)c1ccc(N2Cc3ccccc3C2=O)cc1` (stereo not drawn) here?
A: inactive

Q: Which outcome does the source give for `C[C@H](CCC(=O)O)[C@H]1CC[C@H]2[C@@H]3[C@H](O)C[C@@H]4C[C@H](O)CC[C@]4(C)[C@H]3C[C@H](O)[C@]12C` here?
A: inactive

Q: For `CCCCCCCCCCCCCC[N+](C)(C)Cc1ccccc1`, which outcome is on record?
A: inactive

Q: For `CC(=NO)C(C)=NO`, which outcome is on record?
A: inactive

Q: For `CCCC(=O)CC`, which outcome is on record?
A: inactive

Q: With `Nc1ccc(NC(=O)c2ccc(N)cc2)cc1` as the compound, how does the outcome read?
A: inactive

Q: With `CC(=O)OCC(=O)[C@@]1(OC(C)=O)[C@@H](C)C[C@H]2[C@@H]3C[C@H](F)C4=CC(=O)C=C[C@]4(C)[C@@]3(F)[C@@H](O)C[C@@]21C` as the compound, how does the outcome read?
A: inactive

Q: Which outcome does the source give for `CC1CCCNC1` (stereo not drawn) here?
A: inactive

Q: For `CC(C)[N+](C)(C)CC(O)COc1cccc2ccccc12` (stereo not drawn), which outcome is on record?
A: inactive

Q: With `CC(=O)c1ccc2c(c1)N(CCCN1CCC(CCO)CC1)c1ccccc1S2` as the compound, how does the outcome read?
A: inactive

Q: For `O=P(O)(O)CP(=O)(O)O`, which outcome is on record?
A: inactive

Target: Cellular tumor antigen p53 (Homo sapiens) (UniProt P04637)
Sequence (P04637 whole entry, looked up): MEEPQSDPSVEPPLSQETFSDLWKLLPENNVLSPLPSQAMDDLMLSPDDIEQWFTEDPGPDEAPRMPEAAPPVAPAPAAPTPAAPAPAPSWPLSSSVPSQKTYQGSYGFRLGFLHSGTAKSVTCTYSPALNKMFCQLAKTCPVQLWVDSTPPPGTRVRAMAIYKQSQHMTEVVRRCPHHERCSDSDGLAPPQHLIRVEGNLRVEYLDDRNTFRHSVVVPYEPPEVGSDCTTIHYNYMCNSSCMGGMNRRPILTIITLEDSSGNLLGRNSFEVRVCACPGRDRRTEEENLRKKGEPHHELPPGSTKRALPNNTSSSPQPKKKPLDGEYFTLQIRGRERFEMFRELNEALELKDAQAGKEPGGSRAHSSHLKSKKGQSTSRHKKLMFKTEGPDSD
Test: TOX21_p53_BLA_p3_ratio: Tox21 HCT-116 p53 Agonism Beta-lactamase Assay, Ratio, Phase 3 (AID 2283596)
In short: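 HCT116 p53-bla cells (4000/well) given compound in DMSO (217-fold dilution) after 5 h, incubated 16 h at 37C. CCF4-AM substrate 2 h at room temperature; 460/530 nm emission ratio, gain fitted against DMSO.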

Q: For `CC[C@@H]([C@H](C)O)n1ncn(-c2ccc(N3CCN(c4ccc(OC[C@@H]5CO[C@@](Cn6cncn6)(c6ccc(F)cc6F)C5)cc4)CC3)cc2)c1=O`, which outcome is on record?
A: inactive

Q: Which outcome does the source give for `O=C(O)CCCC/C=C(\c1ccccc1)c1cccnc1` here?
A: inactive

Q: Which outcome does the source give for `COc1ccc(CCN(C)CCCC(C#N)(c2cc(OC)c(OC)c(OC)c2)C(C)C)cc1OC` (stereo not drawn) here?
A: inactive

Q: With `CCN(O)CC` as the compound, how does the outcome read?
A: inactive

Q: With `CCOC(=O)c1cccnc1` as the compound, how does the outcome read?
A: inactive

Q: For `CCCCCCCCCCCBr`, which outcome is on record?
A: inactive

Q: For `CC(C)(C(=O)c1cccnc1)c1cccnc1`, which outcome is on record?
A: inactive

Q: Which outcome does the source give for `CN1CCN(C2Cc3ccccc3Sc3ccc(Cl)cc32)CC1` (stereo not drawn) here?
A: inactive

Q: With `O=S(=O)(O)c1ccc2c(N=Nc3ccc(S(=O)(=O)O)c4ccccc34)c(O)c(S(=O)(=O)O)cc2c1` as the compound, how does the outcome read?
A: inactive

Q: Which outcome does the source give for `CC1(C)S[C@@H]2[C@H](N3C(=O)C(c4ccccc4)NC3(C)C)C(=O)N2[C@H]1C(=O)O` (stereo partly drawn) here?
A: inactive

Q: With `CO[C@@H]1[C@@H](O[C@@H]2O[C@H](C)[C@@H](O[C@H]3C[C@@](C)(O)[C@@H](O)[C@H](C)O3)[C@H](N(C)C)[C@H]2O)[C@@H](CC=O)C[C@@H](C)[C@@H](O[C@@H]2CC[C@H](N(C)C)[C@@H](C)O2)/C=C/C=C/C[C@@H](C)OC(=O)C[C@H]1OC(C)=O` as the compound, how does the outcome read?
A: inactive

Q: For `Cc1nc(C)c(C)nc1C`, which outcome is on record?
A: inactive

Q: For `C[C@@H]1C[C@H]2[C@@H]3CCC4=CC(=O)C=C[C@]4(C)[C@@]3(Cl)[C@@H](O)C[C@]2(C)[C@@]1(OC(=O)c1ccco1)C(=O)CCl`, which outcome is on record?
A: inactive

Q: Which outcome does the source give for `CCOC(=O)Cc1ccc(-c2ccccc2)cc1` here?
A: inactive

Q: For `COCCOC(=O)C1=C(C)NC(C)=C(C(=O)OC(C)C)C1c1cccc([N+](=O)[O-])c1` (stereo not drawn), which outcome is on record?
A: inactive

Q: With `OCC(S)CS` (stereo not drawn) as the compound, how does the AC50 read?
A: 35.7 µM (active)

Q: For `CCCCCCC`, which outcome is on record?
A: inactive

Q: Which outcome does the source give for `CCCCC(=O)OCC(=O)[C@H]1[C@H](C)C[C@H]2[C@@H]3C[C@H](F)C4=CC(=O)C=C[C@]4(C)[C@@]3(F)[C@@H](O)C[C@@]21C` here?
A: inactive

Q: For `CC(CCl)OC(C)CCl` (stereo not drawn), which outcome is on record?
A: inactive

Q: With `OC(CCN1CCCCC1)(c1ccccc1)C1CC2C=CC1C2` (stereo not drawn) as the compound, how does the outcome read?
A: inactive

Q: Which outcome does the source give for `Cc1nc2ccccn2c(=O)c1CCN1CCC(C(=O)c2ccc(F)cc2)CC1` here?
A: inactive

Q: With `CC(C)(C)NCC(O)COc1ccc(NC(=O)NC2CCCCC2)cc1` (stereo not drawn) as the compound, how does the outcome read?
A: inactive

Q: Which outcome does the source give for `NS(=O)(=O)c1cc(C2(O)NC(=O)c3ccccc32)ccc1Cl` (stereo not drawn) here?
A: inactive

Q: For `CCC(=O)OCC(=O)[C@@]1(OC(=O)CC)[C@H](C)C[C@H]2[C@@H]3CCC4=CC(=O)C=C[C@]4(C)[C@@]3(F)[C@@H](O)C[C@@]21C`, which outcome is on record?
A: inactive

Q: For `C[C@]12CCC(=O)C=C1C=C[C@@H]1[C@@H]2CC[C@@]2(C)[C@H]1CC[C@@]21CCC(=O)O1`, which outcome is on record?
A: inactive

Q: With `C=C1CC2C3CCC4=CC(=O)C=C[C@]4(C)[C@@]3(F)[C@@H](O)C[C@]2(C)[C@@]1(O)C(=O)COC(C)=O` (stereo partly drawn) as the compound, how does the outcome read?
A: inactive

Q: Which AC50 does the source give for `Cc1c(C)c2c(c(C)c1OC(=O)CCC(=O)OCCO)CCC(C)(CCCC(C)CCCC(C)CCCC(C)C)O2` (stereo not drawn) here?
A: 37.3 µM (active)

Q: With `CC(=O)c1ccc2c(c1)N(CCCN1CCN(CCO)CC1)c1ccccc1S2` as the compound, how does the outcome read?
A: inactive

Q: For `CC(C(=O)O)c1ccc(N2Cc3ccccc3C2=O)cc1` (stereo not drawn), which outcome is on record?
A: inactive

Q: With `C[C@H](CCC(=O)O)[C@H]1CC[C@H]2[C@@H]3[C@H](O)C[C@@H]4C[C@H](O)CC[C@]4(C)[C@H]3C[C@H](O)[C@]12C` as the compound, how does the outcome read?
A: inactive

Q: For `CCCCCCCCCCCCCC[N+](C)(C)Cc1ccccc1`, which outcome is on record?
A: inactive

Q: Which outcome does the source give for `CC(=NO)C(C)=NO` here?
A: inactive

Q: With `CCCC(=O)CC` as the compound, how does the outcome read?
A: inactive

Q: Which outcome does the source give for `Nc1ccc(NC(=O)c2ccc(N)cc2)cc1` here?
A: inactive

Q: Which outcome does the source give for `CC(=O)OCC(=O)[C@@]1(OC(C)=O)[C@@H](C)C[C@H]2[C@@H]3C[C@H](F)C4=CC(=O)C=C[C@]4(C)[C@@]3(F)[C@@H](O)C[C@@]21C` here?
A: inactive

Q: Which outcome does the source give for `CC1CCCNC1` (stereo not drawn) here?
A: inactive

Q: With `CC(C)[N+](C)(C)CC(O)COc1cccc2ccccc12` (stereo not drawn) as the compound, how does the outcome read?
A: inactive

Q: With `CC(=O)c1ccc2c(c1)N(CCCN1CCC(CCO)CC1)c1ccccc1S2` as the compound, how does the outcome read?
A: inactive

Q: For `O=P(O)(O)CP(=O)(O)O`, which outcome is on record?
A: inactive
